Screens (PubChem BioAssay)
This is a sample that favours compounds with a hit; in the whole collection about 1.3% have one here.
Fam108B counter: blocks mouse Fam108B hydrolase in RBBP9 counter-screen; inhibition, % at 9.51 µM; recombinant Fam108B, FP-Rh probe fluorescence polarization; AID 1947; actives 0.33% (n = 300,000);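 active means inhibition above the screen mean inhibition plus 3 SD, computed separately per campaign, cut at about 18% in these data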;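 further: inhibitors lower polarization as less probe binds the enzyme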
LYPLA2 counter: counter-screen for PME1 inhibitors: inhibitors of human LYPLA2. O95372. recombinant LYPLA2, FP-Rh probe fluorescence polarization. inhibition, % at 5.9 µM. actives 0.38% (n = 320,000). AID 2177;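 active means inhibition above the screen-wide mean plus 3 SD, limit set per campaign, cut at about 26% in these data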;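 further: 0% = LYPLA2 with DMSO and 100% = wells lacking LYPLA2 enzyme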
Target sequence (O95372 whole entry, looked up): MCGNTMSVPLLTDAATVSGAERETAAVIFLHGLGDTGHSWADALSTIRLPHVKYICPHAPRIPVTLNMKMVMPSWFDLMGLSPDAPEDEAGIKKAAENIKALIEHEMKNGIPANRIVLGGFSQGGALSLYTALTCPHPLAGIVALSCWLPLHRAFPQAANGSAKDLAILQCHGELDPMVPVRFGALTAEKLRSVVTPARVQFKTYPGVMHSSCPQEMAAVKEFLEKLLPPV
PME-1 primary: PME-1 (human) inhibition; recombinant PME-1, FP-Rh probe fluorescence polarization; inhibition, % at 5.9 µM; actives 0.53% (n = 320,000);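 active means inhibition above the campaign mean of all compounds plus 3 SD, cut at about 26% in these data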;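 further: competitive labeling of PME-1 active site by serine hydrolase directed probe; 0% = PME-1 with DMSO and 100% = wells lacking PME-1 enzyme; inhibitors block probe labeling so polarization falls and inhibition rises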
LYPLA1 counter: counter-screen for PME1 inhibitors: inhibitors of human LYPLA1; O75608; inhibition, % at 5.9 µM; recombinant LYPLA1, FP-Rh probe fluorescence polarization; actives 0.16% (n = 320,000);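 active means inhibition above the mean of all tested compounds plus 3 SD, set per campaign, cut at about 14% in these data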;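 further: inhibitors block serine hydrolase probe labeling of LYPLA1 so polarization falls; 0% = enzyme with DMSO and 100% = wells lacking LYPLA1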
Target sequence (O75608 whole entry, looked up): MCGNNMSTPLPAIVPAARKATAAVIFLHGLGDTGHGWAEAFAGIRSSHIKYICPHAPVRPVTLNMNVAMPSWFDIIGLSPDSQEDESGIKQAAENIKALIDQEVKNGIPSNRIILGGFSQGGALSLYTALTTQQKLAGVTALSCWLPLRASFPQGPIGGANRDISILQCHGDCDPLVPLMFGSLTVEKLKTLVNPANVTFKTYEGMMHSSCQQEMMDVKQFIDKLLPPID
PREPL inh: inhibitors of human prolyl oligopeptidase-like enzyme PREPL | AID 2751 | recombinant PREPL, fluorescence polarization activity-based probe | inhibition, % at 5.96 µM | Q4J6C6 | actives 0.68% (n = 320,000);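 further: 0% = enzyme with DMSO and 100% = wells lacking enzyme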
PREPL inh cf: confirmation of human PREPL enzyme inhibitors; recombinant PREPL, fluorescence polarization activity probe; actives 67% (n = 2,000); inhibition, % at 5.96 µM; shares compounds with PREPL inh;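 further: 0% = protein with DMSO and 100% = wells lacking protein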
* hit, by the source's call; . = no result shown. Unless noted, no stated cut-off is given here; in the data, active means inhibition above about 43%; inactive means the rest.

SMILES	Fam108B counter	LYPLA2 counter	PME-1 primary	LYPLA1 counter	PREPL inh	PREPL inh cf
CCOc1ccc(NC(=O)CSc2ncc(-c3ccc(F)cc3)n2Cc2ccco2)cc1	-9.4	-6.5	-3.6	-1.8	11.5	.
COc1ccccc1NC(=O)N(Cc1ccccc1)C1=NCC(C)S1 (stereo not drawn)	2.6	4.1	-2.1	1.7	10.2	.
Cn1c(N)c(C(=O)COC(=O)/C=C/c2cccc(F)c2)c(=O)n(C)c1=O	.	7.5	1.7	-1.2	44.1*	40.1
CC(C)n1cnc2c(NCc3ccccc3)cc(N[C@H](C)CO)cc21	.	.	.	.	60.5*	22.1
CCOc1ccc(/C=N/NC(=O)CN2CCCCCCC2)cc1	-0.1	-2.0	-2.7	2.6	4.0	.
O=C(O)c1cc(O)c2c(c1)[C@H]([C@H]1c3cc(C(=O)O)cc(O)c3C(=O)c3c(O[C@@H]4O[C@H](CO)[C@@H](O)[C@H](O)[C@H]4O)cccc31)c1cccc(OC3O[C@H](CO)[C@@H](O)[C@H](O)[C@H]3O)c1C2=O (stereo partly drawn)	96.5*	75.0*	71.1*	10.4	105.2*	92.0*
COCCCNC(=O)/C(C#N)=C/c1c(N2CCN(c3cccc(Cl)c3)CC2)nc2c(C)cccn2c1=O	-1.2	-3.1	5.2	-1.8	18.2	.
O=C(C1CCC(Cn2c(=O)[nH]c3ccccc3c2=O)CC1)N1CCN(c2ccccc2)CC1 (stereo not drawn)	1.4	19.9	5.4	5.8	-32.9	.
CCC(COC)Oc1cc(NCc2ccccc2)c2ncn(C(C)C)c2c1 (stereo not drawn)	.	4.5	18.4	-0.4	51.6*	9.4
CCOc1ccc2[nH]c3c(N4CCc5ccccc5C4)ncnc3c2c1	5.8	-19.8	-2.3	-9.6	54.4*	64.9*
O=C(Nc1nc(-c2ccc(Cl)s2)cs1)c1ccncc1	3.1	-0.3	-4.0	-1.1	8.2	.
COC(=O)CCC(=O)OC1(C)C(=O)C=C2C=C(C3CC3)N(Cc3ccc(OC)cc3)C=C2C1=O (stereo not drawn)	-0.7	2.0	2.7	1.4	59.4*	43.0
CCc1ccc(N2C(=O)CC(NNc3nc4ccccc4s3)C2=O)cc1 (stereo not drawn)	-0.6	11.0	1.1	-1.0	6.5	.
Cc1ccccc1C(=O)N1CCN(c2ccc(NC(=O)CSc3ccc(Cl)cc3)cc2)CC1	1.5	4.4	5.3	-6.3	64.9*	50.5*
CC(=O)Nc1ccc(OC(F)(F)C(F)C(F)(F)F)c(NC(C)=O)c1 (stereo not drawn)	-2.4	0.0	0.2	1.3	-1.7	.
Cc1cc(N2CCN(C)CC2)nc2ccc(NC(=O)CCC(=O)N3CCN(c4ccc([N+](=O)[O-])cc4)CC3)cc12	3.8	17.9	3.0	3.6	66.4*	60.4*
Cc1c(C(=O)O)cccc1-c1ccc(/C=N/Nc2ccc(Br)cc2)o1	7.0	13.7	28.6*	7.4	45.8*	21.5
COC(=O)c1cnc(Oc2ccc(NC(=O)NC(=O)c3ccccc3Cl)cc2)cc1C(F)(F)F	1.1	4.6	-4.7	5.1	5.5	.
COc1ccccc1/C=C1\SC(=S)N(CC(=O)Nc2nnc(C)s2)C1=O	2.7	0.1	-0.2	-1.0	2.7	.
COc1ccc(N2CCN(c3oc(-c4ccco4)nc3C#N)CC2)cc1	-1.2	22.1	-1.2	9.8	43.8*	35.4
O=C1c2cccc3c([N+](=O)[O-])ccc(c23)C(=O)N1c1ccccn1	6.9	0.6	21.7	0.7	4.4	.
CCN(CC)S(=O)(=O)c1cc(C(=O)NC2CCCCC2)ccc1C	5.5	2.6	0.2	1.4	2.0	.
Cc1ccc(CNC(=O)c2cnccn2)cc1	-4.3	4.7	-2.4	-2.0	4.1	.
Cc1cccc(N(CC(=O)NC2CCCC2)C(=O)CCC(=O)Nc2ccccn2)c1	2.2	-3.8	0.2	0.0	16.6	.
CN(C)S(=O)(=O)c1cccc(-c2csc(=Nc3ccccc3)n2CCCN2CCOCC2)c1	-2.8	0.1	15.1	0.3	56.3*	55.2*
SMILES	Fam108B counter	LYPLA2 counter	PME-1 primary	LYPLA1 counter	PREPL inh	PREPL inh cf
Cc1ccc(S(=O)(=O)Nc2nc(-c3ccccc3)cs2)cc1	2.8	2.7	5.0	1.2	-4.8	.
Cc1ccccc1OCCn1cc(C(=S)N2CCCC2)c2ccccc21	8.7	-0.2	0.8	-1.3	41.9	.
COc1ccc(NC(=O)C2CCCN(c3c4c(nc5ncnn35)CCC4)C2)cc1OC (stereo not drawn)	-2.2	0.6	-0.5	-0.6	9.8	.
Cc1ccccc1OCC(=O)Nc1cc(S(=O)(=O)N2CCCCC2)ccc1N1CCN(C)CC1	-1.6	4.5	9.0	-2.0	7.1	.
CC(=O)N1CCN(c2ccc(NCc3ccc(C)cc3)cc2)CC1	-0.5	4.5	-0.6	0.8	74.0*	46.2*
CN1CCCc2cc(C=O)ccc21	-1.0	9.1	3.8	1.8	27.8	.
Cc1ccc(C2(C)NC(=O)N(CC(=O)N(c3ccccc3)C3CCS(=O)(=O)C3)C2=O)cc1 (stereo not drawn)	.	.	.	.	51.0*	41.9
CN(C)c1ccc(C(CNC(=O)c2ccccc2F)c2c[nH]c3ccccc23)cc1 (stereo not drawn)	-0.3	-4.6	3.3	-1.0	47.2*	51.2*
COc1ccc(NC(=O)CSc2nc3nc(C)cc(C)c3c(=O)[nH]2)cc1	3.0	-5.2	-8.1	-1.5	45.2*	0.8
COc1ccc(C)cc1Nc1n[n+](-c2ccccc2)c(-c2c(OC)ccc3ccccc23)s1	0.5	-4.9	2.6	0.7	51.5*	39.6
O=C(C[n+]1ccc2ccccc2c1)c1cccc2ccccc12	3.8	4.6	-0.4	2.4	51.7*	3.4
CCC(=O)Nc1sc2c(c1C#N)CCCCC2	8.2	0.2	12.2	-2.0	0.9	.
CCN1CCN(c2cc(N3CCN(C(=O)c4ccco4)CC3)c3c4c(onc24)-c2ccccc2C3=O)CC1	-28.4	7.5	1.9	11.1	69.9*	68.2*
COc1ccc(C2=NOC(C)(c3nnc(-c4ccc(Cl)cc4)o3)C2)cc1 (stereo not drawn)	-1.0	3.2	-3.0	3.5	-20.1	.
COc1ccccc1-c1nc(C#N)c(N2CCN(c3ccccc3)CC2)o1	4.1	18.3	9.6	10.8	48.2*	39.3
COC(=O)CCC(=O)OC1(C)C(=O)C2=CN(CC3CC3)C(c3ccc(OC)cc3)=CC2=C(Br)C1=O (stereo not drawn)	6.7	3.7	3.2	-0.3	68.6*	55.6*
COc1ccc(-c2cc(-c3ccccc3O)[nH]n2)cc1	-6.8	-10.0	-3.5	-7.0	-13.1	.
O=C(COc1ccc(Cl)cc1)Nc1ccc(N2CCN(C(=O)c3ccco3)CC2)cc1	9.6	6.2	-3.1	1.1	48.6*	48.2*
